According to PubChem BioAssay (NCATS):
Inconclusive results are not listed. A number with no mark means an inactive call. The source made the active and inactive calls. The call rests on the fitted dose curve; in most records, active means well fitted inhibition curve with a large enough effect; inconclusive means small, poorly fitted or top-dose-only effect; inactive means flat fitted curve, though single readings scatter.

These compounds were tested on Zika virus NS2B-NS3 protease (assay: Primary screen GU AMC qHTS for Zika virus inhibitors (AID 1347154;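 further: 0% = no-inhibitor control and -100% = no-enzyme control; nearly all actives have a fitted effect of over 70% in size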)). Details: Zika NS2B-NS3 unlinked protease, AMC fluorogenic substrate; series mostly up to 54.1 µM; activity change, negative = inhibition: at the top concentration.
Source text: Avindra Nath, Ph.D., National Institute of Neurological Disorders and Stroke (NINDS), Bethesda, MD
Radhakrishnan Padmanabhan, Ph.D., Georgetown University (GU), Washington D.C.
Zika Virus causes congenital defects, including microcephaly and is associated with Guillain-Barre syndrome, eningoencephalitis and myelitis in infected adult. […] Using a target-based approach, we hope to establish a screening paradigm to uncover novel, cell-active NS2B-NS3 protease (Zika Virus) specific inhibitors from NCATS' collection of small molecules using qHTS.
Early Translation Branch (ETB)
National Center for Advancing Translational Sciences (NCATS), Rockville, MD
National Institute of Health (NIH), Bethesda, Maryland
Padmanabhan lab provided the NS2B hydrophilic domain and NS3 protease domain in a noncovalent complex used for the unlinked assay. Control compound aprotinin is obtained from Thermo Scientific (#78432; Waltham, Massachusetts). NS2B-NS3 AMC substrate (Bz-Nle-Lys-Arg-Arg-AMC; Nle-KRR-AMC) purchased from Bachem (#I-1995; Torrance, CA). Ac-VKTGKR-AMC purchased from Genscript or Bachem, Ac-FAAGKR-AMC purchased from Genscript, Ac-GLVKRR-AMC purchased from Genscript, Ac-LKKR-AMC purchased from Genscript.
GU AMC unlinked NS2B-NS3 protease qHTS protocol
Briefly, 3 microL of Zika virus unlinked NS2B-NS3 protease (25 nM for linked final concentration), in assay buffer (10 mM Tris-HCl pH 8.0 with 0.01% Tween 20) was dispensed into a 1,536-well solid-bottom black plate (Greiner Bio One, Monroe, NC). […] Plates were then read immediately on a ViewLux High-throughput CCD imager (PerkinElmer, Waltham, MA) equipped with standard UV fluorescence optics (340(30) nm excitation, 450(20) nm emission) then incubated (room temperature, protected from light) for 15 minutes (~20% conversion). The change in fluorescence intensity over the 15-minute reaction period was normalized against no-inhibitor and no-enzyme controls and the resulting percent inhibition data were fitted to a 4-parameter Hill equation. Aprotinin was used as the intraplate control.

Row | Structure (SMILES) | activity change, negative = inhibition | outcome
1 | CN(C)CCCN1c2ccccc2Sc2ccccc21 | 1.55% | 
2 | COC(=O)C1=C(C)NC(C)=C(C(=O)OCCN(C)Cc2ccccc2)C1c1cccc([N+](=O)[O-])c1 (stereo not given) |  | inactive
3 | Cc1nc2sccn2c(=O)c1CCN1CCC(=C(c2ccc(F)cc2)c2ccc(F)cc2)CC1 | -5.92% | 
4 | Cc1ccc(S(=O)(=O)NC(=O)NN2CCCCCC2)cc1 |  | inactive
5 | CC[N+](C)(C)c1cccc(O)c1 | 2.19% | 
6 | N[C@@H](COP(=O)(O)O)C(=O)O |  | inactive
7 | C[C@H](CS)C(=O)N1CCC[C@H]1C(=O)O | -1.85% | 
8 | CCN(CC)CCNC(=O)c1ccc(NC(C)=O)cc1 | -0.243% | 
9 | Cc1nnc(SCC2=C(C(=O)O)N3C(=O)[C@@H](NC(=O)Cn4cnnn4)[C@H]3SC2)s1 | -0.697% | 
10 | COc1cc(Cc2cnc(N)nc2N)cc(OC)c1OC |  | inactive
11 | CCCOc1ccccc1-c1nc2n[nH]nc2c(=O)[nH]1 |  | inactive
12 | O=C(O)CP(=O)(O)O | -3.08% | 
13 | NC(=Nc1ccccc1)Nc1ccccc1 |  | inactive
14 | CN(C)CC[C@@H](c1ccc(Br)cc1)c1ccccn1 | -4.68% | 
15 | CC(=O)[C@@]1(O)CC[C@H]2[C@@H]3CCC4=CC(=O)CC[C@]4(C)[C@H]3CC[C@@]21C | 2.49% | 
16 | CCC(=O)c1ccc2c(c1)N(CCCN(C)C)c1ccccc1S2 | -2.78% | 
17 | CC(=O)[C@]1(O)Cc2c(O)c3c(c(O)c2[C@@H](O[C@H]2C[C@H](N)[C@H](O)[C@H](C)O2)C1)C(=O)c1ccccc1C3=O | -4.01% | 
18 | CCN(CC)CCOCCOC(=O)C1(c2ccccc2)CCCC1 |  | inactive
19 | Brc1c(NC2=NCCN2)ccc2nccnc12 |  | inactive
20 | CN(C)C(=O)Oc1ccc[n+](C)c1 | 2.88% | 

Row | Structure (SMILES) | activity change, negative = inhibition | outcome
21 | CC(C)COCC(CN(Cc1ccccc1)c1ccccc1)N1CCCC1 (stereo not given) |  | inactive
22 | CC(C(=O)O)c1ccc(CC2CCCC2=O)cc1 (stereo not given) | -3.4% | 
23 | NC(=O)c1cn(Cc2c(F)cccc2F)nn1 | -1.38% | 
24 | O=C1CC2(CCCC2)CC(=O)N1CCCCN1CCN(c2ncccn2)CC1 |  | inactive
25 | COCCOC(=O)C1=C(C)NC(C)=C(C(=O)OC(C)C)C1c1cccc([N+](=O)[O-])c1 (stereo not given) |  | inactive
26 | COCCc1ccc(OCC(O)CNC(C)C)cc1 (stereo not given) | -0.181% | 
27 | CN/C(=C\[N+](=O)[O-])NCCSCc1ccc(CN(C)C)o1 |  | inactive
28 | CC(C)(C)NCC(O)c1cc(O)cc(O)c1 (stereo not given) | -12.6% | 
29 | CCn1ccnc1CC1COc2ccccc2O1 (stereo not given) | -2.69% | 
30 | COc1ccc2c(c1OC)C(=O)O[C@@H]2[C@H]1c2c(cc3c(c2OC)OCO3)CCN1C |  | inactive
31 | CCN(CC)CC(=O)Nc1c(C)cccc1C |  | inactive
32 | CN1C[C@H](C(=O)N[C@]2(C)O[C@@]3(O)[C@@H]4CCCN4C(=O)[C@H](Cc4ccccc4)N3C2=O)C[C@@H]2c3cccc4[nH]cc(c34)C[C@H]21 | -9.55% | 
33 | Cc1ccc(/C(=C\CN2CCCC2)c2ccccn2)cc1 | -1.28% | 
34 | OCCN1CCN(CCCN2c3ccccc3C=Cc3ccccc32)CC1 | 5.24% | 
35 | NC/C=C/C(=O)O |  | inactive
36 | C[C@]12C=CC(=O)C=C1CC[C@H]1[C@@H]3C[C@@H](O)[C@](O)(C(=O)CO)[C@@]3(C)C[C@H](O)[C@@]12F | -6.66% | 
37 | NCCCNCCSP(=O)(O)O | -3.39% [at 6.83 µM] | 
38 | Nc1c2c(nc3ccccc13)CCCC2O (stereo not given) | -4.54% | 
39 | CC(=O)OCC1=C(C(=O)O)N2C(=O)[C@@H](NC(=O)Cc3cccs3)[C@H]2SC1 | -2.62% | 
40 | CCCCNC(=O)NS(=O)(=O)c1ccc(C)cc1 |  | inactive
